Measurements: PubChem BioAssay (NCATS)
Records with an inconclusive call do not appear. A number with no mark means an inactive call. Active and inactive are the calls of the source. Calls come from the whole dose curve; as a rule, active = well fitted cell-killing curve with a large enough effect; inconclusive = small, poorly fitted or top-dose-only effect; inactive = flat fitted curve, though single readings scatter.

experiment: qHTS of pediatric cancer cell lines to identify multiple opportunities for drug repurposing: Primary screen for BT-12 cells (AID 1347101); settings: BT-12 viability, CellTiter-Glo luminescence, 48 h; series mostly up to 57.3 µM; activity change, negative = cytotoxic: at the top concentration; note: nearly all actives have a fitted effect of over 25% in size
Description: Drug repurposing or repositioning has been offered as a strategy for drug development in oncology programs. This approach has special potential for childhood cancers and other rare or orphan diseases, where the expected return on new drug development has been a disincentive to pharmaceuticals.
In this project we exploit the poly-pharmacology of drugs to discover new indications via phenotypic screening of a panel of 19 well-characterized cell lines derived from solid tumors seen in children and adolescents. The goal is to identify approved drugs with previously unrecognized anticancer properties that has the potential to reveal new mechanisms and biological processes involved in carcinogenesis or drug resistance. We employed a titration-based paradigm (quantitative high-throughput screening or qHTS), where all compounds were tested at multiple concentrations for their effect on cell viability. Concentration-response curves (CRCs) were derived directly from the primary screen, and both potency and efficacy values were used to identify compounds with robust bioactivity profiles. We screened the NIH Chemical Genomics Center (NCGC) Pharmaceutical Collection (NPC) and Mechanism Interrogation Plate (MIPE) small molecule collections of approved and investigational compounds against these cell lines; and measured metabolically active cells after 48 hours of compound treatment as a proxy for cell viability.
Assay Submitter: Nathalia J. Martinez, National Center for Advancing Translational Sciences, National Institutes of Health, Rockville, MD, USA; email: natalia.martinez@nih.gov
[1] Shen, M et al. Quantitative high-throughput phenotypic screening of pediatric cancer cell lines identifies multiple opportunities for drug repurposing. Oncotarget 2017 Dec 19;9(4):4758-4772. PMID 29435139.
The cells were obtained from University of North Carolina (UNC), Pediatric Preclinical Testing Program (PPT), and Coriell Institute (CI).
qHTS cell viability assay:
Cells were assayed in growth media at a density of 500-1,000 cells/well. Five microliters of cells were dispensed into 1,536-well, white, solid-bottom, TC-treated plates (Greiner Bio One) using a multidrop dispenser and incubated at 37 degrees C, 5% CO2, under a humidified atmosphere for 5 hours. Twenty-three nanoliters of compounds and controls (neutral control DMSO or positive control bortezomib at final concentration of 2.3 µM) were subsequently transferred by Kalypsys pintool. For primary screens, the MIPE collection was tested at 11-point dilutions (final concentrations range from 0.78 nM to 46 µM) and the NPC collection at 8-point dilutions (final concentrations range from 0.59 nM to 46 µM). Compounds tested in follow-up screens were assayed at 11-point dilutions. Cells were incubated for 48 hours, followed by addition of 3 µL of CellTiter-Glo (Promega). After a 15 min incubation at room temperature, samples were analyzed for luminescence intensity using a ViewLux High-throughput CCD imager equipped with clear filters.
Potency is the fitted concentration of half-maximal effect.

Structure (SMILES) | activity change, negative = cytotoxic | Potency
CCCCNc1c(C(=O)OCC)c(C)nc2c1cnn2CC | -21.8% | –
O=C(O)CN(CCN(CC(=O)O)CC(=O)O)CCN(CC(=O)O)CC(=O)O | 9.74% [at 20.1 µM] | –
O=C(O)CCCCCCCC(=O)O | 9.04% | –
CCCCCN(CCCCC)C(=O)C(CCC(=O)O)NC(=O)c1ccc(Cl)c(Cl)c1 (stereo not given) | 6.79% | –
C=CCc1ccccc1OCC(O)CNC(C)C (stereo not given) | -2.76% | –
CC(C)NNC(=O)c1ccncc1 | 8.01% | –
CCN(CC)CCNC(=O)c1cc(S(C)(=O)=O)ccc1OC | 12.4% | –
COc1ccc(CN(CCN(C)C)c2ccccn2)cc1 | -8.05% | –
CC(C)NCC(O)c1cc(O)cc(O)c1 (stereo not given) | 4.4% | –
CN=C(NC#N)NCCSCc1nc[nH]c1C | 1.18% | –
CCc1c(C)[nH]c2c1C(=O)C(CN1CCOCC1)CC2 (stereo not given) | 6.58% | –
C[C@H](CS)C(=O)N1CCC[C@H]1C(=O)O | 5.23% | –
CN(C)CCOC(=O)COc1ccc(Cl)cc1 | 16.6% | –
CCCCOCCOCCOCc1cc2c(cc1CCC)OCO2 | -13.3% | –
CCn1ccnc1CC1COc2ccccc2O1 (stereo not given) | 3.66% | –
COCCc1ccc(OCC(O)CNC(C)C)cc1 (stereo not given) | 7.63% | –
CC(C)(C)c1ccc(C(=O)CCCN2CCC(OC(c3ccccc3)c3ccccc3)CC2)cc1 | – | 19.5 µM (active)
CC[N+](C)(C)c1cccc(O)c1 | 15.4% | –
CNC1(C)C2CCC(C2)C1(C)C (stereo not given) | -4.62% | –
CNCCC(Oc1ccccc1OC)c1ccccc1 (stereo not given) | -4% | –

Structure (SMILES) | activity change, negative = cytotoxic | Potency
N[C@@H](COP(=O)(O)O)C(=O)O | 3.48% [at 20.1 µM] | –
O=c1[nH]c(=O)n([C@H]2C[C@H](O)[C@@H](CO)O2)cc1Br | -18.3% | –
CN(C)CC[C@@H](c1ccc(Br)cc1)c1ccccn1 | -2.53% | –
Nc1c2c(nc3ccccc13)CCCC2O (stereo not given) | 12.2% | –
CCN1CCc2nc(N)oc2CC1 | 6.83% | –
CO[C@@]1(NC(=O)CSCC#N)C(=O)N2C(C(=O)O)=C(CSc3nnnn3C)CS[C@@H]21 | 14.3% | –
CC(=O)OC(C)C[N+](C)(C)C (stereo not given) | 5.98% | –
Cc1ccc(S(=O)(=O)NC(=O)NN2CCCCCC2)cc1 | 2.33% | –
CCO/C([O-])=N/c1c[n+](N2CCOCC2)no1 | 5.69% | –
COc1cc(Cc2cnc(N)nc2N)cc(OC)c1OC | -14.3% | –
O=C1CC2(CCCC2)CC(=O)N1CCCCN1CCN(c2ncccn2)CC1 | -7.65% | –
COCCCC/C(=N\OCCN)c1ccc(C(F)(F)F)cc1 | -13.1% | –
C#CCN(C)CCCOc1ccc(Cl)cc1Cl | -0.461% | –
NC(=O)c1cn(Cc2c(F)cccc2F)nn1 | 4.25% | –
NCCCNCCSP(=O)(O)O | 8.37% [at 11.5 µM] | –
Cc1nnc(SCC2=C(C(=O)O)N3C(=O)[C@@H](NC(=O)Cn4cnnn4)[C@H]3SC2)s1 | 6.91% | –
C(=C\c1ccccc1)/CN1CCN(C(c2ccccc2)c2ccccc2)CC1 | -19.8% | –
CCCCNC(=O)NS(=O)(=O)c1ccc(C)cc1 | 3.89% | –
CC(=O)OCC1=C(C(=O)O)N2C(=O)[C@@H](NC(=O)Cc3cccs3)[C@H]2SC1 | 12.6% | –
Brc1c(NC2=NCCN2)ccc2nccnc12 | -4.14% | –
